# Source: PubChem BioAssay
# Active and inactive are the calls of the source.
# Assays:
# Albumin (Bos taurus) = Albumin (Bos taurus) (UniProt P02769); assay: bovine serum albumin binders on microarray, profiling panel, artefact control for SMM control protein annotation, biochemical, small-molecule microarray, Alexa647 label, 635/667 nm fluorescence (AID 1118); details: BSA-A647 binding, fluorescence 635 nm, higher = more signal;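 further: score merges 667 nm emission intensity and signal-to-noise per printed compound spot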
# [1] = small-molecule microarray binders of probe aXIP, primary screen, biochemical, NeuroSMM set, 635/667 nm fluorescence (AID 1119); details: higher = more signal, called active from +8 up or from −8 down;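 further: probe is the protein aXip251-270 applied at 1 µg/mL to compound-printed slides; binding of probe to printed compounds measured as 667 nm fluorescence plus signal to noise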
# [2] = small-molecule binders of probe aNOTCH3, primary screen, biochemical, small-molecule microarray, 635/667 nm fluorescence (AID 1120); details: higher = more signal;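 further: probe is a biotin-tagged antibody raised against NOTCH3 rather than NOTCH3 protein; score merges spot fluorescence near 667 nm with spot signal to noise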
# [3] = small-molecule binders of probe aNOTCH2, primary screen, biochemical, small-molecule microarray, 635/667 nm fluorescence (AID 1121); details: higher = more signal;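 further: score merges feature fluorescence read at 667 nm with its signal to noise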
# [4] = target: Carbonic anhydrase 2 (Homo sapiens) (UniProt P00918); assay: CAII small-molecule binders, profiling panel, biochemical, small-molecule microarray, Alexa647-labelled CAII (AID 1122); details: CAII-A647 binding fluorescence, higher = more signal
# [5] = COS7 lysate on small-molecule microarray, probe aHis, 635 nm (AID 1123); details: COS7 cell lysate, fluorescence, higher = more signal;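 further: z-score combines 667nm fluorescence intensity with signal-to-noise per printed compound spot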
# [6] = compound binding in COS7 lysate, probe aLAP1, primary screen, cell lysate, small-molecule microarray (AID 1124); details: probe aLAP1, fluorescence, higher = more signal;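 further: lysate comes from COS7 cells expressing LAP1 and is applied at 0.3 µg/mL; score merges spot fluorescence near 667 nm with signal-to-noise over triplicate slides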
# Sam68 (KHDRBS1) = assay: Sam68 small-molecule binders, primary screen, biochemical, small-molecule microarray, 635 nm fluorescence (AID 1125); details: small-molecule microarray binding, higher = more signal;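 further: score merges 667 nm channel intensity with signal to noise over triplicate slides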
# [7] = tested on: Chordin-like protein 2 (CHRDL2); assay: CHRDL2 small-molecule binders, primary screen, biochemical, small-molecule microarray, 635 nm fluorescence (AID 1126); details: small-molecule microarray binding, fluorescence 635 nm; higher = more signal;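 further: printed compound slides probed with Chrdl2 protein at 4 µg/mL for 1 h at 4 C; score merges 667 nm emission intensity with signal to noise over three replicate slides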
# [8] = target: Concanavalin-A (Canavalia ensiformis) (UniProt P02866); assay: ConA small-molecule binders, primary screen, artefact control for SMM control protein annotation, biochemical, small-molecule microarray, Alexa647 label, 635 nm (AID 1127); details: ConA-A647 binding fluorescence, higher = more signal;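 further: z combines 667 nm emission intensity with signal-to-noise across three replicate slides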
# [9] = anti-His antibody binders, primary screen, artefact control for SMM control protein annotation, biochemical, small-molecule microarray, 635 nm fluorescence (AID 1128); details: anti-His Alexa647 antibody binding, higher = more signal;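 further: score merges feature fluorescence with signal-to-noise for each printed compound spot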
# [10] = tested on: Human papillomavirus type 1a E7 protein (residues 1-88); assay: HPV1a E7 small-molecule binders, primary screen, biochemical, small-molecule microarray, residues 1-88, 635 nm (AID 1129); details: small-molecule microarray binding, fluorescence 635 nm; higher = more signal
# [11] = target: Focal adhesion kinase 1 (Homo sapiens) (UniProt Q05397); assay: small-molecule microarray binders of FAK, primary screen, biochemical, 635/667 nm fluorescence, BSA, DTT (AID 1130); details: PTK2 binding, 635 nm fluorescence, higher = more signal;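 further: composite of spot emission at 667 nm and signal to noise over triplicate slides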
# [12] = tested on: Fibrinogen (Alexa647-labelled); assay: fibrinogen binders on compound microarrays, profiling panel, artefact control for SMM control-protein annotation, biochemical, small-molecule microarray, 635/667 nm fluorescence (AID 1131); details: fibrinogen-A647 binding fluorescence, higher = more signal;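 further: z-score merges 667 nm fluorescence with per-spot signal-to-noise over triplicate slides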
# [13] = target: Follistatin (Homo sapiens) (UniProt P19883); assay: follistatin binders on small-molecule microarrays, primary screen, biochemical, small-molecule microarray, 635/667 nm fluorescence (AID 1132); details: FST binding, 635 nm fluorescence, higher = more signal
# [14] = target: Fibroblast growth factor 2 (Homo sapiens) (UniProt P09038); assay: FGF2 binders on small-molecule microarrays, primary screen, biochemical, small-molecule microarray, 635/667 nm fluorescence (AID 1133); details: small-molecule microarray binding, FGF2, fluorescence 635/667; higher = more signal
# [15] = mitochondrial membrane potential change in A549 cells, profiling panel, cell-based, JC-1 fluorescence, basal, 24 h, 100 nL (AID 1138); details: higher = more signal;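 further: A549 lung adenocarcinoma cells under basal conditions with no added stimulus; test concentration not given here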
# Lefty1 = Lefty1 binders on small-molecule microarrays, primary screen, biochemical, small-molecule microarray, 635/667 nm fluorescence (AID 1139); details: small-molecule microarray binding, fluorescence 635/667; higher = more signal
# [16] = tested on: wheat germ agglutinin (Triticum aestivum), Alexa647-labelled; assay: wheat germ agglutinin binders on compound microarrays, profiling panel, artefact control for SMM control-protein annotation, biochemical, small-molecule microarray, 635/667 nm fluorescence (AID 1140); details: WGA-A647 binding, 635 nm fluorescence, higher = more signal;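 further: score merges 667 nm feature emission with signal to noise over triplicate slides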
# [17] = target: Luciferin 4-monooxygenase (Photinus pyralis) (UniProt P08659); assay: firefly luciferase enzyme inhibitors, primary screen, biochemical, luminescence, purified enzyme, 2006 set (AID 1141); details: SteadyGlo luminescence, 30 min, higher = more signal, called active from +8 up or from −8 down;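 further: cell-free assay with purified firefly luciferase at 100 ng per well in PBS; test concentration not given here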
# Chain of Luciferin 4-monooxygenase (Photinus pyralis) (P08659 whole entry, looked up): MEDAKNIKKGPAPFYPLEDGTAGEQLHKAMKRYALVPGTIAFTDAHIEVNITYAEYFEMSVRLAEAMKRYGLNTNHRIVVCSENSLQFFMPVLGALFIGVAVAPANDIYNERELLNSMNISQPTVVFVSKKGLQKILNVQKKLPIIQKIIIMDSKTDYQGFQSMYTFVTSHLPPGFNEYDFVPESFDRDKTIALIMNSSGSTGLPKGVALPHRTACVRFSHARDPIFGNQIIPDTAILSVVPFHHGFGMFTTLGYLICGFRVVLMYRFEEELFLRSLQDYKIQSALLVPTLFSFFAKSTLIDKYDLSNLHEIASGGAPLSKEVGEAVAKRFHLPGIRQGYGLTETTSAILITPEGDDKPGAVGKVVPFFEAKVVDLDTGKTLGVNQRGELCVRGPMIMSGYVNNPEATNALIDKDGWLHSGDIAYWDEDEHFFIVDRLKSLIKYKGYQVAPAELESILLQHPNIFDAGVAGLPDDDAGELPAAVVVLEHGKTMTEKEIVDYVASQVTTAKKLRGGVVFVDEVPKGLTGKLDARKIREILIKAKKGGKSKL
# Chain of Fibroblast growth factor 2 (Homo sapiens) (P09038 whole entry, looked up): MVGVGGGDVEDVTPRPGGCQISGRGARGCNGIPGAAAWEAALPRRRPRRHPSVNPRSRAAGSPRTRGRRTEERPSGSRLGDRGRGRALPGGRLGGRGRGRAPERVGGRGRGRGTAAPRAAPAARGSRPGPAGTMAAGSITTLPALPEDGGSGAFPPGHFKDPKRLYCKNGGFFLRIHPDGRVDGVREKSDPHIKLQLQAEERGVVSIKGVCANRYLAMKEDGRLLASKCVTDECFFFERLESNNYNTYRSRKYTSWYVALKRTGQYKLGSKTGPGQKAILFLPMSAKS
# Chain of Concanavalin-A (Canavalia ensiformis) (P02866 whole entry, looked up): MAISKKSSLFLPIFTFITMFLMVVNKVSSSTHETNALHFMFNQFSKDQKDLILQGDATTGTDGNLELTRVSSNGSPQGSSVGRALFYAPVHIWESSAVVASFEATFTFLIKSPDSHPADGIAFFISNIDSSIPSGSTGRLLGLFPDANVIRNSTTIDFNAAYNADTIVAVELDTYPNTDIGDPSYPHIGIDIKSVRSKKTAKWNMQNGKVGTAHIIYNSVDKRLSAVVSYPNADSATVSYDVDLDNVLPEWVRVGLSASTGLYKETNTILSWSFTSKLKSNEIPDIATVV
# Chain of Follistatin (Homo sapiens) (P19883 whole entry, looked up): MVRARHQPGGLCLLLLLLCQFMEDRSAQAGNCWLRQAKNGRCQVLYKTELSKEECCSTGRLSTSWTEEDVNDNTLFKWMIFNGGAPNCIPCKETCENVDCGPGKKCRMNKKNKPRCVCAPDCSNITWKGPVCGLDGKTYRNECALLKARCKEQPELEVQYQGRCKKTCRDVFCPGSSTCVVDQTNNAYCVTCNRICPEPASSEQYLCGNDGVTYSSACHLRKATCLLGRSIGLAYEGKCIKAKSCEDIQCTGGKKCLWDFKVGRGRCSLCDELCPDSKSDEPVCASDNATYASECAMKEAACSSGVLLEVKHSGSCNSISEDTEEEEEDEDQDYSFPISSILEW
# Chain of Focal adhesion kinase 1 (Homo sapiens) (Q05397 whole entry, looked up): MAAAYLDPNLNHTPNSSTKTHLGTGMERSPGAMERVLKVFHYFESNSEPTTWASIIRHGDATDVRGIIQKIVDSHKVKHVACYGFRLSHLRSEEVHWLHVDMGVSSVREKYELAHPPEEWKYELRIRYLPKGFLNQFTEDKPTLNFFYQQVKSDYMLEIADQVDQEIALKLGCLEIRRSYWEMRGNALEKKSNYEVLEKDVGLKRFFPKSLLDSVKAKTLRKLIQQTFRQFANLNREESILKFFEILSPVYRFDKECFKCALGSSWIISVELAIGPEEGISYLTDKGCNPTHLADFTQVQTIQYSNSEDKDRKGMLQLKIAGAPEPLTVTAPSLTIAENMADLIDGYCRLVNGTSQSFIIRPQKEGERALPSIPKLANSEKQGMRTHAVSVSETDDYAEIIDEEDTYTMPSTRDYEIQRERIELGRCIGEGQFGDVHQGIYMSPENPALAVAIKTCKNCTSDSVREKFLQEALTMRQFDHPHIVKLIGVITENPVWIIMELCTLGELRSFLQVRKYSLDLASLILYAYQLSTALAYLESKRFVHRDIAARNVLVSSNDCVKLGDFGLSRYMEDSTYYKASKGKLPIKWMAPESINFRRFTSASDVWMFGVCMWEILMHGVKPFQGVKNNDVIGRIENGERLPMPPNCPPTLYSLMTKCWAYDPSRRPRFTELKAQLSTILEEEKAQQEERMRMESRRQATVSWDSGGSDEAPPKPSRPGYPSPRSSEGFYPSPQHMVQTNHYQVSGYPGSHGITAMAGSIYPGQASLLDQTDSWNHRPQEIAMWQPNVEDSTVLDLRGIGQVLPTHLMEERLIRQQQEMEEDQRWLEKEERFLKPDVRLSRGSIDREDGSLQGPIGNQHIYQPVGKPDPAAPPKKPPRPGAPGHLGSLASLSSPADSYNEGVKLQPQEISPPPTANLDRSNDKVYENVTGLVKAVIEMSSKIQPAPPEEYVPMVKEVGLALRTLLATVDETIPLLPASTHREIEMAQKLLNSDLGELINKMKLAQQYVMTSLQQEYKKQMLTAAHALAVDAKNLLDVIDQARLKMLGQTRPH
# Chain of Albumin (Bos taurus) (P02769 whole entry, looked up): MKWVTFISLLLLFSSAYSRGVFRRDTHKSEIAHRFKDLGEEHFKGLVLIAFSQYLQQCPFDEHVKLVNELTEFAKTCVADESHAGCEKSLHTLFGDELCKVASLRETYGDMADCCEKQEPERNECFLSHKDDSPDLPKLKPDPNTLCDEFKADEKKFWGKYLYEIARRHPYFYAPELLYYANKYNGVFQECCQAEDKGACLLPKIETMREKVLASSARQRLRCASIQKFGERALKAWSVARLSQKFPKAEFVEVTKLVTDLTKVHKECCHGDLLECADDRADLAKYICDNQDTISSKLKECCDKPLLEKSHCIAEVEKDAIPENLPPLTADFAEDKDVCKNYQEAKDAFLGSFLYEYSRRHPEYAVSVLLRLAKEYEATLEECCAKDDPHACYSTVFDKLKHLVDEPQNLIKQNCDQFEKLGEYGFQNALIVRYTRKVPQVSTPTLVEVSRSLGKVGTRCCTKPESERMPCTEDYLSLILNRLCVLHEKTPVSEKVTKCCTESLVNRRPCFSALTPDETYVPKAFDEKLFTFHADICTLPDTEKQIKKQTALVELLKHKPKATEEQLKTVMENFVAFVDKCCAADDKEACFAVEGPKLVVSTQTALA
SMILES,composite z-score (Albumin (Bos taurus)),composite Z-score [1],composite z-score [2],composite z-score [3],composite z-score [4],composite z-score [5],composite z-score [6],composite z-score (Sam68 (KHDRBS1)),composite z-score [7],composite z-score [8],composite z-score [9],composite z-score [10],composite z-score [11],composite z-score [12],composite z-score [13],composite z-score [14],z-score [15],composite z-score (Lefty1),composite z-score [16],z-score [17]
[N-]=[N+]=NCc1ccccc1C[C@@]1(C(N)=O)N=C(c2ccc(OCCCO)cc2)O[C@@H]1c1ccccc1CN=[N+]=[N-],0.757,1.22 (inactive),0.105,-0.0386,0.549,1.5,0.383,1.29,-0.464,0.792,1.13,1.22,0.0375,0.761,0.591,0.653,1.45,-0.242,0.756,-1.11 (inactive)
C[C@]1(C(=O)NC2CC2)c2ccccc2C(=O)N(Cc2ccc(OC(F)(F)F)cc2)[C@H]1c1ccc(CO)cc1,-0.85,-0.0189 (inactive),0.0271,0.0049,0.37,0.209,0.0915,0.0003,-1.14,-0.698,-0.725,0.722,0.576,-0.796,-0.239,0.0672,1,-0.858,-1.5,0.371 (inactive)
COCCCNC(=O)[C@]1(Cc2ccccc2N=[N+]=[N-])N=C(c2ccc(OCCCO)cc2)O[C@@H]1c1ccccc1N=[N+]=[N-],0.99,0.0401 (inactive),0.0348,-0.0372,0.666,2.33,-0.0886,1.3,-0.502,1.09,2.22,1.19,0.356,0.983,0.778,-0.165,-0.214,-0.252,0.676,-3.27 (inactive)
CCOc1cc(C(O)C2C=CC3C(=O)N(C)C(=O)C3N2N2CCCCC2)ccc1O (stereo not given),0.534,0.293 (inactive),0.135,-0.0106,0.709,0.733,0.14,0.0667,0.278,0.852,1,-0.158,0.125,0.498,0.746,0.1,-0.634,0.192,0.335,-0.906 (inactive)
CC(C)(C)OC(=O)CC[C@@]1(C(=O)O)N=C(c2ccc(OCCCO)cc2)O[C@@H]1c1ccccc1,0.273,-0.204 (inactive),-0.1,-0.0037,0.824,1.98,-0.021,0.721,-0.811,0.335,1.52,0.716,-0.219,0.506,0.0761,-0.228,-0.161,-0.643,-0.0131,0.383 (inactive)
COc1cc2c(cc1OC)CN(C(=O)[C@@H]1[C@H]3C(=O)O[C@H](c4ccccc4)[C@H](c4ccccc4)N3[C@H](c3ccccc3OCCO)[C@@]13C(=O)Nc1ccc(C#CC4(O)CCCCCC4)cc13)CC2,0.319,0.428 (inactive),0.0316,-0.0859,0.527,1.48,0.829,1.3,0.334,1.13,1.57,1.17,-0.0242,0.787,0.954,0.513,-0.825,0.895,0.9,-0.877 (inactive)
COCCOC(=O)N1C(=O)[C@@]2(c3cc(C#CC4(O)CCCCCC4)ccc31)[C@H](C(N)=O)[C@H]1C(=O)O[C@H](c3ccccc3)[C@H](c3ccccc3)N1[C@@H]2c1ccccc1OCCO,0.199,-0.526 (inactive),-0.6,-0.219,0.541,2,0.591,1.31,0.369,0.845,1.84,1.22,0.988,0.662,1.17,1.56,-0.994,0.569,0.26,-0.806 (inactive)
C[n+]1ccc(CCCO)cc1,-0.911,0.165 (inactive),0.182,-0.0211,0.321,2.53,1.6,0.0844,0.127,-0.0858,-0.278,-1.41,-0.526,-1.48,1.37,1.44,-0.195,1.36,-0.72,0.246 (inactive)
CC(CO)N1C(=O)[C@@H]2C3C(=O)OCCC/C=C\[C@H]3OC23C=CCN(Cn2nnc4ccccc42)C(=O)[C@@H]13 (stereo not given in full),0.717,0.323 (inactive),-0.192,-0.14,0.869,-0.202,-0.237,-1.07,0.034,-1.01,3.15,-0.589,-0.923,-0.326,-0.171,-0.614,0.918,-0.13,-0.276,0.196 (inactive)
CC(=O)N1Cc2ccccc2C[C@]2(N=C(c3ccc(OCCCO)cc3)O[C@@H]2c2ccccc2)C1=O,-0.569,0.581 (inactive),0.0242,-0.0424,0.552,2.87,0.451,1.3,0.15,1.13,2.62,1.2,0.552,0.654,0.743,1.2,0.638,0.036,0.956,-2 (inactive)
C=CCN1Cc2ccccc2C[C@@]2(N=C(c3ccc(OCCCO)cc3)O[C@H]2c2ccccc2)C1=O,0.247,0.667 (inactive),0.106,-0.0148,0.577,3.06,0.326,1.3,0.185,1.14,0.69,1.24,0.649,0.801,0.749,0.955,0.943,0.0744,0.98,-0.668 (inactive)
